# Source: PubChem (National Center for Advancing Translational Sciences (NCATS))
# Only some compounds are listed: those with a hit (about 7.5% of all), similar ones and a draw of the others.
# Rab9 promoter act = qHTS Assay for Rab9 Promoter Activators | Huh7 Rab9 promoter-luciferase reporter, luminescence, 24 h | Potency, µM (top dose mostly 9.22 µM), for inactives: at the highest dose activation, negative = inhibition, most hits filed as activators | 2.8% of 320,000 active; further: % of control where 0% means no effect; nearly all actives have a fitted effect of over 60% in size
#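 Quantitative HTS format; Huh7 Rab9-luciferase reporter cells (1500/well) receive compound 2 h post-plating, incubate 24 h at 37 °C, then get luciferase reagent for 10 min before luminescence reading.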
# ELG1 genotox = qHTS screen for small molecules that induce genotoxicity in human embryonic kidney (HEK293T) cells expressing luciferase-tagged ELG1; HEK293T ELG1-luciferase reporter, luminescence, 16 h; Potency, µM (series often up to 46 µM), without a hit: top-dose activity change, positive = activation, most hits filed as activators; 1.3% of 330,000 active; AID 504466, 2011; further: % of control where 0% means no effect; nearly all actives have a fitted effect of over 60% in size
#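 Cells (2,000/well) expressing the ELG1-luciferase fusion are dosed by pin tool and kept 16 hr at 37 °C, 5% CO2. Signal comes from ONE-Glo luciferase reagent after 30 min at room temperature.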
# FLuc modulator = qHTS profiling assay for firefly luciferase inhibitor/activator using purifed enzyme and Km concentrations of substrates (counterscreen for miR-21 project) | Potency, µM (doses to about 57.5 µM), for inactives: at the highest dose activity change, negative = inhibition, hits mostly inhibitors | purified FLuc, Km substrates, luminescence inhibition | Luciferin 4-monooxygenase (Photinus pyralis), P08659 | 6.9% of 360,000 active | AID 588342, 2011;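 further: plate controls were vehicle for no effect and reference inhibitor for full effect; nearly all actives have a fitted effect of over 55% in size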
# Target sequence (P08659 whole entry, looked up): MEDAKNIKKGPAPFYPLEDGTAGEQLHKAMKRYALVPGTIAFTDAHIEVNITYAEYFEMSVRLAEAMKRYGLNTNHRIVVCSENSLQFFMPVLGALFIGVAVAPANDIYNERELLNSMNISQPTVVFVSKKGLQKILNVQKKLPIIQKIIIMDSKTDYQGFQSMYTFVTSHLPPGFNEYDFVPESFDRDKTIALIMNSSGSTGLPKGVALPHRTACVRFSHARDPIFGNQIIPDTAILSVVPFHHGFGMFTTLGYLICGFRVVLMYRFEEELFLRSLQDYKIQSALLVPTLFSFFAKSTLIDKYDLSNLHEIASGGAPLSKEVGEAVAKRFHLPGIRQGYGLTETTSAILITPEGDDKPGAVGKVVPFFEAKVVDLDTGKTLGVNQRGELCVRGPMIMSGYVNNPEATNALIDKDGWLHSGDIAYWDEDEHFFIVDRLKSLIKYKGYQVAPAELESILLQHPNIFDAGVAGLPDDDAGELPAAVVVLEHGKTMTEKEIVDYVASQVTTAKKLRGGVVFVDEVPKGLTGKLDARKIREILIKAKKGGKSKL
#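 Purified P. pyralis luciferase (10nM final) with 10uM D-luciferin and 10uM ATP (Km levels) in 50mM Tris acetate pH 7.5, 10mM Mg acetate, 0.01% Tween-20, 0.05% BSA; qHTS 6-point titration, ~60 µM downward; luminescence read.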
# NPC1 prom act = qHTS Assay for NPC1 Promoter Activators; Huh7 NPC1 promoter luciferase reporter, 24 h; AID 485313, 2010; 2.4% of 320,000 active; Potency, µM (series often up to 9.22 µM), for inactives: top-dose activation, most hits filed as activators; further: % of control where 0% means no effect; nearly all actives have a fitted effect of over 60% in size
#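 Cells: Huh7 expressing luciferase under the NPC1 promoter, 1500/well. Seeded 2 h, compound added, incubated 24 h at 37 °C. Luciferase reagent, 10 min ambient, then luminescence.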
# KinaseGlo FLuc = Counterscreen for Luciferase (Kinase-Glo TM) Inhibition. Potency, µM (titrated, usually from 38.3 µM), for the others: top-dose activity change, negative = inhibition, most hits filed as inhibitors. 0.28% of 200,000 active. AID 1379, 2008. Luciferin 4-monooxygenase (Photuris pensylvanica), Q27757. Kinase-Glo luciferase, ATP luminescence, 8 min; further: on the % scale 0 is the no-effect control and ±100 the full control effect; nearly all actives have a fitted effect of over 60% in size
#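 Light output from Kinase-Glo luciferase with luciferin and 10 uM ATP in 50 mM imidazole pH 7.2, KCl, MgCl2, Tween 20, BSA; compound pin-delivered, 8-min ambient incubation, then luminescence read.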
# SMN2 splice up = qHTS Assay for Enhancers of SMN2 Splice Variant Expression | HEK293 SMN2-luciferase splicing reporter, luminescence, 30-36 h | Potency, µM (series often up to 46.1 µM), for inactives: at the top dose activity change, positive = activation, most hits filed as activators | AID 1458, 2008 | 2.8% of 210,000 active; further: % of control where 0% means no effect; nearly all actives have a fitted effect of over 55% in size
#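 HEK293 cells carry an SMN2 minigene-luciferase reporter in which exon 7 inclusion puts luciferase in frame. Cells were seeded at 2000 cells/well, attached for 10-12 hours, then exposed to compounds for 30-36 hours at 37C before ONE-Glo luminescence.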
# * = called active by the depositor; ? = inconclusive; . = no result shown; [ ] = dose if it differs, or a comment. The call rests on the fitted dose curve; in most records, active means well fitted curve in the direction sought with a large enough effect; inconclusive means small, poorly fitted or top-dose-only effect, or another doubt; inactive means no such curve, though single readings can be large; an effect the other way counts as inactive or inconclusive. Potency means the concentration at half of the fitted maximal effect.
SMILES,Rab9 promoter act,ELG1 genotox,FLuc modulator,NPC1 prom act,KinaseGlo FLuc,SMN2 splice up
CCOC(=O)c1ccccc1NC(=O)c1cn(CC)c2nc(C)ccc2c1=O,0.794µM*,?,3.38µM*,1µM*,-0.8%,-42.0%
O=C(N/N=C/c1ccc2c(c1)OCO2)c1ccc(Br)o1,2.82µM*,10.3µM*,4.78µM*,4.47µM*,?,12.6µM*
COC(=O)c1sc2nc3c(cc2c1N)COC(C)(C)C3,3.55µM*,8.2µM*,10.7µM*,2.82µM*,-5.6%,8.9%
CCN(CC)C(=O)COc1ccc(-c2ccccc2)cc1,?,?,13.5µM*,?,-4.7%,8.1%
Nc1nc(CSC(=S)N2CCOCC2)nc(Nc2ccccc2)n1,3.55µM*,20.6µM*,13.5µM*,?,-1.9%,11.2µM*
C=CCNc1nc2c(c(=O)n(C)c(=O)n2C)n1Cc1ccc(F)cc1,-28.0%,20.6µM*,0.3%,-10.9%,-0.8%,-86.3%
CSc1ccccc1OCc1cc(C(=O)NCc2ccc(C)s2)no1,20.5%,1.8%,?,19.6%,.,.
CCOc1ccc(C2C=C(c3ccc(C)cc3)Nc3nnnn32)cc1 (stereo not given),2.8%,1.4%,-1.4%,3.8%,-0.3%,-9.0%
O=C(NCCS(=O)(=O)NC1CCCCC1)c1ccc2c(c1)OCO2,-0.7%,0.3%,2.9%,0.0%,.,.
c1ccc(Nc2nc(-c3ccccc3)ns2)cc1,1.26µM*,1.83µM*,2.13µM*,1.78µM*,.,.
CN(C)CCNC(=S)Nc1ccc(-c2nc3ccccc3[nH]2)cc1,1.58µM*,18.4%,9.53µM*,2.24µM*,-2.0%,11.2µM*
CCOC(=O)/C(C#N)=C1\C(=O)N(Cc2ccccc2)c2ccccc21,-1.0%,-5.1%,?,-3.4%,.,.
CCOc1ccc(OCC)c(Nc2nc3ccc(Cl)cc3n3cnnc23)c1,.,.,-0.9%,.,.,5.1%
Cc1ccc(/C=N/NC(=O)c2csc(C)c2)o1,10.4%,8.0%,15.1µM*,22.6%,1.4%,11.3%
CSc1ccc(/C=C/c2ccc3cccc(O)c3n2)cc1,1.26µM*,?,2.39µM*,3.16µM*,-21.4%,12.6µM*
Cc1ccc(-c2cc(-c3ccccc3)no2)cc1,0.316µM*,?,0.301µM*,0.631µM*,.,.
Brc1ccc(CNCCCSc2nnnn2-c2ccccc2)cc1,.,.,5.0%,.,.,.
CCn1c(=O)c2cc(C(=O)NCCc3cc(OC)ccc3OC)sc2c2ccccc21,.,.,-10.2%,.,.,-1.0%
Cc1cc(O)c(NC(=O)c2ccco2)cc1C,27.1%,?,30.1µM*,25.6%,-19.1%,11.2µM*
COc1ccc(CN(C(=O)c2cc3ccccc3oc2=O)C2CCCCC2)cc1OC,17.3%,2.4%,26.9µM*,20.0%,-4.6%,25.2%
Cc1ccccc1OCc1nc(-c2ccccc2)no1,3.98µM*,?,4.78µM*,3.98µM*,-0.5%,31.6µM*
Nc1nc(-c2cc3c(cc2Cl)OCCO3)cs1,8.5%,7.5%,?,1.9%,.,.
CC(C)(C)c1ccc(C(=O)Nc2ccc(S(=O)(=O)Nc3cnc4ccccc4n3)cc2)cc1,-0.1%[1.84 µM],3.4%,13.5µM*,1.1%,.,.
Cc1ccc(SCCC(=O)N2CCC(C)CC2)cc1,3.55µM*,?,13.5µM*,4.47µM*,-3.0%,?
CCc1c(C)nc2cc(-c3cccc(Br)c3)[nH]n2c1=O,?,10.9%,12µM*,?,.,.
SMILES,Rab9 promoter act,ELG1 genotox,FLuc modulator,NPC1 prom act,KinaseGlo FLuc,SMN2 splice up
Cc1nn(Cc2ccccc2)c(C)c1CNC(=O)CN=C1NS(=O)(=O)c2ccccc21,-7.7%,-1.5%,-0.4%,-6.4%,.,.
CCOc1ccc(-c2nnc(SCC(=O)Nc3cccc(C#N)c3)o2)cc1,.,.,19µM*,.,.,.
Cc1ccc(C(=O)/C=C/Nc2ccc([N+](=O)[O-])cc2Br)cc1,0.447µM*,?,0.338µM*,0.447µM*,-5.9%,?
CCCCc1ccc(NC(=S)Nc2ccc(Nc3ccc(OC)cc3)cc2)cc1,-4.5%,-5.8%,0.7%,0.2%,0.3%,-30.9%
C=CCOc1ccccc1/C=N/NC(=O)c1ccc(Cl)cc1Cl,?,0.6%,15.1µM*,?,-2.5%,1.8%
CC(C)Oc1cccc(C2CC(=O)Nc3cc4c(cc32)OCO4)c1 (stereo not given),.,.,-1.3%,.,.,-45.5%
Cc1cccn2c(CNCCc3ccco3)c(C(=O)N3CCOCC3)nc12,0.4%,-1.6%,-1.0%,-0.9%,.,.
COc1ccc(OC)c(-c2cc(C(=O)N3CCCc4ccccc43)no2)c1,10.2%,-7.4%,1.9%,-4.0%,5.0%,-7.0%
COC(=O)C1=C(C)N(Cc2ccccc2)C(=NCCCCO)N[C@H]1CCc1ccccc1,-0.2%,-4.6%,-0.5%,-3.2%,.,.
NC(=O)Cc1nc(-c2ccc(F)cc2)cs1,12.7%,7.4%,-2.2%,4.0%,.,.
O=C(c1cc2ccccc2oc1=O)N(Cc1cccs1)C1CCS(=O)(=O)C1 (stereo not given),?,18.4µM*,19µM*,29.6%,-0.8%,16.9%
O=C(N/N=C/c1ccc(O)c(O)c1)N/N=C/c1ccc(O)c(O)c1,-13.8%,7.3%,5.36µM*,0.0%,.,.
Cc1ccc(C(=O)Nc2ccc3c(c2)OCO3)cc1NC(=O)c1ccco1,?,9.8%,?,17.7%,2.2%,?
COc1ccc(/C=C2\Oc3cc(OCC(=O)N4CCC(C(=O)O)CC4)ccc3C2=O)c(OC)c1OC,-5.7%,6.1%,?,-1.2%,.,.
C=CCOC(=O)c1sc(NC(=O)c2ccco2)nc1C,?,20.6µM*,9.53µM*,?,-20.2%,?
O=C(Nc1ccc2cn[nH]c2c1)c1c(Cl)cccc1Cl,-2.4%,-3.3%,-4.5%,0.0%,1.6%,-1.7%
COc1c2c(cc3ccc(=O)oc13)CCO2,2.3%,-1.7%,-0.5%,3.8%,.,.
CCCCC(=O)Nc1ccccc1C(=O)OCC(=O)c1ccc2c(c1)OCCO2,?,4.2%,1.2µM*,29.4%,-6.4%,-8.9%
Cc1ccc(Nc2nc(-c3c(C)nc4ncccn34)cs2)cc1,-30.2%,18.4%,-21.3%,-13.7%,-8.1%,-1.8%
Nc1nc(CSC(=S)N2CCN(c3ccccc3)CC2)nc(Nc2ccc(F)cc2)n1,2.0%,-10.6%,0.8%,-3.7%,1.7%,.
CCCCOc1ccc(C(=O)NCCc2cccs2)cc1,1.78µM*,?,7.57µM*,3.98µM*,-3.8%,12.6µM*
